Screening results: PubChem, National Center for Advancing Translational Sciences (NCATS)
PLK1 PBD inh = blocks phosphopeptide binding to human PLK1 polo-box domain; P53350; Plk1 PBD binding of FITC phosphopeptide, fluorescence polarization; Potency, µM, actives largely listed as inhibitors; 2.8% of 360,000 active; AID 720504; also: series mostly up to about 57 µM; nearly all actives have a fitted effect of over 65% in size
Target sequence (P53350 whole entry, looked up, the tested form may be a part): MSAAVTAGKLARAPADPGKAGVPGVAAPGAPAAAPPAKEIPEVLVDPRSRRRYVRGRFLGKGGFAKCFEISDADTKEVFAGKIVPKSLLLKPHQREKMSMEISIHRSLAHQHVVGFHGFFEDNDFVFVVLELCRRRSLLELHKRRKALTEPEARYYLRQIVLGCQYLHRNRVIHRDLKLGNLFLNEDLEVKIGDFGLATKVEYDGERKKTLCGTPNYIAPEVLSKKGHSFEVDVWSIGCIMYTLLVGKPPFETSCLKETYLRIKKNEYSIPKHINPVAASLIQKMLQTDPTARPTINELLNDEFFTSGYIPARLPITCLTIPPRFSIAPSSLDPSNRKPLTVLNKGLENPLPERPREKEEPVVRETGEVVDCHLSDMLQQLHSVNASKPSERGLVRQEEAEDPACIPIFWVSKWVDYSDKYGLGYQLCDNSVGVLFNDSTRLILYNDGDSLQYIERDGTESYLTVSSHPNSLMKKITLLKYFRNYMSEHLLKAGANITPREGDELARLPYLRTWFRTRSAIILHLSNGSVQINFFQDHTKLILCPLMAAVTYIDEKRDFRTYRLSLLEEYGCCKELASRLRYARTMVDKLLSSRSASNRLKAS
VDR inh = vitamin D3 receptor (human) inhibition. AID 504847. VDR-SRC2-3 peptide fluorescence polarization, 2 h. Potency, µM, most hits filed as inhibitors. 0.93% of 400,000 active
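FP read-out; VDR + SRC2-3 coactivator peptide; 23 nl compound by pintool; 2 h RT incubation; reagents held at 4 deg C, protected from light.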
mIDH1 inhibitor = human IDH1 R132H inhibition | O75874 | 0.093% of 390,000 active | AID 602179 | Potency, µM (titrated, usually from 76.6 µM), hits mostly inhibitors | IDH1-R132H enzyme, NADPH consumption, diaphorase/resazurin fluorescence; also: nearly all actives have a fitted effect of over 65% in size
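IDH1-R132H (0.5 ug/mL) preincubated 30 min with compound, then NADPH (0.016 mM) and alpha-KG (2 mM) added; 80 min at RT, pH 7.5. Remaining NADPH coupled via diaphorase/resazurin to fluorescence (540/590 nm); concentration-response curves normalized to no-enzyme control.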
Sfp PPTase inh = blocks B. subtilis Sfp PPTase activity. AID 1490. Q9F4F7. Biochemical Sfp PPTase activity, qHTS. 3.5% of 310,000 active. Potency, µM, most hits filed as inhibitors;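 also: the enzyme is Sfp with the accession as filed and its product quenches rhodamine fluorescence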
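Buffer: 50 mM Hepes-Na pH 7.6, 10 mM MgCl2, 0.01% Nonidet P-40, 0.01% BSA. Enzyme 15 nM, pre-exposed to compound 15 min; substrates then added and fluorescence change tracked over 30 min.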
TrxR1 inh = blocks rat thioredoxin reductase 1 | O89049 | recombinant rTrxR1, NADPH fluorescence consumption, selenite substrate | Potency, µM (top dose mostly 114 µM), actives largely listed as inhibitors | 1% of 390,000 active | AID 588453; also: nearly all actives have a fitted effect of over 65% in size
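Rat TrxR1 (90 nM in the dispensed reagent) was pre-reduced with 400 uM NADPH for 5 min at room temperature, then incubated with compound for 15 min. After 400 uM selenite was added, NADPH fluorescence (Ex 340/Em 450 nm) was followed for 8 min.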
TrxR1 substrate = substrates of rat thioredoxin reductase 1; O89049; purified TrxR1 substrate turnover, NADPH consumption readout; Potency, µM (highest dose often 114 µM); 0.01% of 390,000 active; also: nearly all actives have a fitted effect of over 50% in size
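Rat TrxR1, dispensed at 90 nM, was prereduced with 400 uM NADPH (final) for 5 min at ~22 deg C, then incubated with compound 15 min before 400 uM selenite. A first-read NADPH fluorescence drop versus no-compound background flagged substrates.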
Hits are given with their value; i = inactive; ? = inconclusive; nt = not tested or not shown; ! = a repeat was not active; [ ] = dose if it differs, or a comment. Most compounds without a hit are left out; they make up all but 5.2% or so of the library. Calls follow the shape of the dose curve; as a rule, active = well fitted curve in the direction sought with a large enough effect; inconclusive = small, poorly fitted or top-dose-only effect, or another doubt; inactive = no such curve, though single readings can be large; an effect the other way counts as inactive or inconclusive.

SMILES	PLK1 PBD inh	VDR inh	mIDH1 inhibitor	Sfp PPTase inh	TrxR1 inh	TrxR1 substrate
CC(C)(C)C(O)C(Cc1ccc(Cl)cc1Cl)n1cncn1 (stereo not given)	nt	i	nt	i	nt	nt
Oc1c(Cl)c(Cl)c(Cl)c(Cl)c1Cl	26.7µM	89.1µM	i	i	i	i
CCOc1cc(/C=C2/C(=O)NC(=O)N(c3ccc(CC)cc3)C2=O)ccc1OC(=O)c1cccs1	5.97µM	?	i	79.4µM	17.8µM	i
CCc1nnc(NS(=O)(=O)c2ccc(N=Cc3c(O)n(-c4ccc(Cl)cc4)c(=O)[nH]c3=O)cc2)s1	27µM	i	i	i	i	i
Cc1cc(C(C#N)c2ccc(Cl)cc2)c(Cl)cc1NC(=O)c1cc(I)cc(I)c1O (stereo not given)	?	?	i	?	i	i
CC1C(=O)OC2O[C@]3(C)CC[C@H]4C(C)CCC1[C@]24OO3 (stereo not given in full)	nt	i	nt	i	nt	nt
CC(C)[C@H](NC(=O)[C@H](CCC(=O)O)NC(=O)[C@H](Cc1ccccc1)NC(=O)[C@H](C)NC(=O)[C@@H](N)Cc1ccc(O)cc1)C(=O)N[C@H](C(=O)NCC(N)=O)C(C)C	nt	i	nt	i	nt	nt
Oc1cc2c(cc1O)[C@H]1c3ccccc3CN[C@@H]1CC2	nt	nt	nt	31.6µM	i	i
COc1cccc(C(=O)N2CCN(Cc3ccccn3)CC2)c1OC	i	i	i	79.4µM	i	i
CSCC[C@@H]1NC(=O)[C@@H](NC(=O)[C@H](CCCNC(=N)N)NC(=O)[C@H](CC(C)C)NC(=O)[C@H](CCSC)NC(=O)[C@H](CC(=O)O)NC(=O)[C@H](Cc2ccccc2)NC(=O)[C@@H](N)CC(=O)O)CSSC[C@@H](C(=O)N[C@@H](Cc2c[nH]c3ccccc23)C(=O)N[C@@H](CCC(N)=O)C(=O)N[C@H](C(=O)O)C(C)C)NC(=O)[C@@H]2CCCN2C(=O)[C@H](CCCNC(=N)N)NC(=O)[C@H](Cc2ccc(O)cc2)NC(=O)[C@H](C(C)C)NC(=O)[C@H](CCCNC(=N)N)NC(=O)CNC(=O)[C@H](CC(C)C)NC1=O	nt	?	nt	i	nt	nt
CCC(C)N1C(=O)NC(=O)C2(Cc3c(ccc4ccccc34)N(C)C2)C1=O (stereo not given)	13µM	i	i	i	i	i
COc1ccc(C(=O)C2CCCN(Cc3ccccn3)C2)c(OC)c1 (stereo not given)	i	i	i	i	i	i
Cl.Cl.Cl.Cl.Cl.Cl.N.N.N.N.NNNNN.NNNNN.O.O.[Ru].[Ru].[Ru]	nt	?	nt	50.1µM	nt	nt
CCCCn1c(NS(=O)(=O)c2ccc(C)cc2)c(C(=O)OCC)c2nc3ccccc3nc21	?	?	i	i	i	i
CCn1c(O)c(/C=N/NC(=O)c2ccccc2)c(=O)[nH]c1=S	i	i	i	i	i	i
COc1ccccc1-n1c(O)c(/C=N/NC(=S)Nc2ccccc2)c(=O)[nH]c1=S	i	?	i	10µM	10µM	i
Cc1[nH]n(-c2ccccc2)c(=O)c1C(c1cccc([N+](=O)[O-])c1O)c1c(C)[nH]n(-c2ccccc2)c1=O	8.44µM	?	i	i	i	i
Cc1ccc(-c2nnc(Nc3ccc(O)cc3)c3ccccc23)cc1S(=O)(=O)N1CCOCC1	nt	?	i	nt	i	i
CCCCCCOC(=O)c1ccccc1N	i	i	i	i	i	i
O=C(Nc1cccc(C(=O)Nc2cc(C(=O)Nc3ccc([S+](=O)([O-])[O-])c4cc([S+](=O)([O-])[O-])cc(SOOO)c34)ccc2F)c1)Nc1cccc(C(=O)Nc2cc(C(=O)Nc3ccc([S+](=O)([O-])[O-])c4cc([S+](=O)([O-])[O-])cc([S+](=O)([O-])[O-])c34)ccc2F)c1	nt	39.8µM	nt	?	nt	nt
COc1cc(OC)cc(C(=O)Nc2ccc(Br)cc2C(=O)c2ccccc2)c1	i	?	i	35µM	i	i
CCCCCCC[n+]1ccc(-c2cc[n+](CCCCCCC)cc2)cc1	i	i	i	i	i	i
CC(CCC(=O)O)C1CCC2C3C(=O)C[C@@H]4CC(=O)CC[C@@]4(C)C3CC(=O)[C@]12C (stereo not given in full)	nt	i	nt	i	nt	nt
C[C@H](N)Cc1cccc(C(F)(F)F)c1	nt	i	nt	nt	i	i
COC(=O)c1c(C)n(Cc2ccccc2)c2ccc(O)cc12	i	i	i	50.1µM	i	i
SMILES	PLK1 PBD inh	VDR inh	mIDH1 inhibitor	Sfp PPTase inh	TrxR1 inh	TrxR1 substrate
FC(F)(F)c1ccc(CNCCc2ccc3c(c2)OCO3)cc1	i	i	i	79µM	i	i
CC[C@H](C)[C@H](NC(=O)[C@H](CCCN=C(N)N)NC(=O)[C@H](CCCN=C(N)N)NC(=O)[C@H](CC(C)C)NC(=O)[C@H](Cc1ccccc1)NC(=O)CNC(=O)CNC(=O)[C@@H](N)Cc1ccc(O)cc1)C(=O)O	nt	i	nt	i	nt	nt
CCn1c(P(C)(=O)O)nc2ccccc21	i	?	i	i	i	i
O=C1NCCN(Cc2cccc(Oc3ccccc3)c2)C1CC(=O)N1CCCCC1 (stereo not given)	i	i	i	i	?	i
CC(=O)NCC(N)C(=O)c1ccc(Cl)c(Cl)c1 (stereo not given)	nt	nt	nt	nt	i	i
CCCCn1c(O)c(C(C)=NCCc2ccccc2)c(=O)[nH]c1=O	i	i	i	i	i	i
CN1C(=O)C(=Cc2ccccc2OCc2ccc(C(=O)O)cc2)C(=O)N(C)C1=O	11.9µM	?	i	i	?	i
CCN(CCCNS(=O)(=O)c1ccc2c(c1)oc(=O)n2C)c1cccc(C)c1	24µM	?	i	i	i	i
CCN(CC)c1ccc(N=Cc2c(O)n(-c3ccccc3)c(=O)[nH]c2=O)cc1	i	i	i	50µM	i	i
Cc1cc(/C=C2\C(=O)NC(=O)N(Cc3ccccc3)C2=O)c(C)n1C1CC1	i	i	i	i	i	i
CCn1c(NN=O)nc2ccccc21	i	i	i	50µM	i	i
CN(C)c1ccc(/C=C2/C(=O)NC(=O)N(Cc3ccco3)C2=O)cc1	1.9µM	?	i	i	50µM	i
Oc1cc2c(cc1O)[C@H]1c3ccccc3CN[C@H]1CC2	nt	i	nt	39.8µM	nt	nt
COc1cccc(-n2c(CN3CCN(C)CC3)nc3ccc([N+](=O)[O-])cc3c2=O)c1	i	i	i	7.9µM	?	i
COc1cc(OC)c(OC)cc1/C=C1/C(=O)NC(=O)N(Cc2ccccc2)C1=O	?	i	i	i	i	i
CC(=O)N1CC2CC(C1)c1cccc(=O)n1C2 (stereo not given)	nt	nt	nt	i	nt	nt
O=c1c2cc([N+](=O)[O-])ccc2nc(CN2CCOCC2)n1-c1ccccc1F	nt	nt	nt	22µM	nt	nt
CCN1C(=O)C(=C2C=C(C)N(Cc3ccco3)C(C)=C2)C(=O)N(CC)C1=S	i	i	i	i	i	i
COc1ccc2c(c1)C1OCCNC1CC2 (stereo not given)	i	nt	nt	nt	nt	nt
CC(C)C[C@H](NC(=O)[C@H](CC(C)C)NC(=O)[C@H](Cc1ccccc1)NC(=O)[C@@H](N)Cc1ccc(O)cc1)C(=O)N[C@@H](CCCN=C(N)N)C(=O)N[C@@H](CC(N)=O)C(=O)N1CCC[C@H]1C(=O)O	nt	i	nt	i	nt	nt
Cc1ccc(/C=C2\C(=O)NC(=O)N(CC3CCCO3)C2=O)s1 (stereo not given)	4.74µM	?	i	?	39.8µM	i
O=[N+]([O-])c1ccc2nc(N3CCNCC3)ccc2c1	i	i	i	?	79.4µM!	i
O=C(Nc1ccccc1)c1cc([N+](=O)[O-])ccc1N1CCNCC1	i	i	i	i	?	i
CCc1ccc(N2C(=O)NC(=O)/C(=C/c3cccn3CCOc3ccc(C(C)CC)cc3)C2=O)cc1 (stereo not given)	i	i	i	i	i	i
CN1C(=O)C(=Cc2ccc(N3CCOCC3)c([N+](=O)[O-])c2)C(=O)N(C)C1=O	nt	nt	nt	22µM	nt	nt
